# Measurements reported in PubChem BioAssay AID1345082 (National Center for Advancing Translational Sciences (NCATS), 2018).
# Hit rate of the full screen: of about 94,000 compounds, about 4,000 (4.3%) were called active. Not shown: some 29% with an inconclusive outcome. This excerpt belongs to a sample that is enriched for actives. Unmarked numbers belong to inactive results. The call rests on the fitted dose curve; in most records, active means well fitted inhibition curve with a large enough effect; inconclusive means small, poorly fitted or top-dose-only effect; inactive means no such curve, though single readings can be large or run the other way.
# Assay: Cytotoxic Profiling in NIH 3T3 Cell Line of Diverse Libraries Using Quantitative High-Throughput Screening; further: nearly all actives have a fitted effect of over 55% in size
# Conditions: NIH 3T3 viability, CellTiter-Glo ATP luminescence, 48-72 h; series mostly up to 96.7 µM; activity change, negative = cytotoxicity: at the top concentration
# In short: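 Mouse fibroblast NIH 3T3 cells, 400 per well, received compound via pintool and were incubated for 48 or 72 hr prior to CellTiter-Glo ATP luminescence measurement.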
# On the % scale 0 is the no-effect control and ±100 the full control effect; potency means the concentration at half of the fitted maximal effect.
SMILES,"activity change, negative = cytotoxicity",outcome,Potency
COc1ccccc1-n1c(=O)c(C(=O)N2CCN([S+](C)(=O)[O-])CC2)nc2cccnc21,-11.7%,,
Cc1ccc(-c2cc(N3CCC(CNC(=O)c4ccc(N(C)C)cc4)CC3)n[nH]2)cc1,-29.1%,,
COc1cc(C)c(CN2CCN3C(=O)CNC(=O)C3C2)cc1C(C)C (stereo not drawn),-22%,,
O=C(NCc1ccc(C(F)(F)F)cc1)c1ccc2nnc(-c3ccc(C(F)(F)F)cc3)n2c1,,,31.6 µM (active)
CC(C)c1ccc(CN2CCc3nc(N(C)C)[nH]c(=O)c3CC2)cc1,-28.1%,,
Cc1cccc(C(=O)N[C@@H]2CN(c3ncccn3)C[C@H]2CO)n1,-7.33%,,
CCN1CCc2[nH]cnc2C12CCN(C(=O)C1CCc3ccccc3C1)CC2 (stereo not drawn),-24.9%,,
Cc1nc(C)c(C(=O)N2CCN(C(=O)N(C)C)[C@@H]3CS(=O)(=O)C[C@@H]32)s1,,inactive,
CCn1nc(CNC(=O)C2CCC(=O)N(C3CCCC3)C2)c2ccccc21 (stereo not drawn),-3.82%,,
O=C(NCc1cccc(F)c1)C1CN(c2ccccc2)C(=O)N1 (stereo not drawn),-20.5% [at 138 µM],,
Cc1ccc(-n2nc3n(c2=O)CCN(C(=O)C(C)(C)C)C3)cc1,,,50.1 µM (active)
CC(C)(CC(=O)O)CC(=O)N[C@H]1CO[C@H]2[C@@H]1OC[C@@H]2n1nnnc1-c1ccccc1,,inactive [at 138 µM],
CC#CCn1cc2c3c(cccc31)[C@H](CC(C)C)N[C@H](C(=O)NCc1ccccc1OC)C2,,,31.6 µM (active)
c1ccc2sc(C3CCCN(Cc4cc5n(n4)CCNC5)C3)nc2c1 (stereo not drawn),-15.9%,,
O=C(CCc1nnn2c1CN(C(=O)NCCc1ccccc1)CC2)NC1CC1,1.43%,,
CC(C)(C)n1nnnc1C1CC2(CCOCC2)C(=O)N1Cc1ccc(F)cc1 (stereo not drawn),-0.724%,,
COc1ccccc1C(=O)N1CCC2(CC1)C(=O)Nc1ccccc12,,inactive,
COc1ccc2ccc(OCc3nc(C(=O)N4CCC(=O)NCC4C)co3)cc2c1 (stereo not drawn),-26.5%,,
Cn1nccc1C(=O)NC1CCCN(c2cc(-c3ccc(F)cc3)[nH]n2)C1 (stereo not drawn),-29.7%,,
Cc1ccc(F)cc1S(=O)(=O)N1CCn2c(nn(CC3CC3)c2=O)C1,,inactive,
CC1(CCCCc2ccccc2)COc2ccc(C(=O)N3CC[S+](=O)([O-])CC3)cc2N1 (stereo not drawn),-27.6%,,
COc1cccc(-c2ccc(CN3CCCC3C(=O)NCc3ccccc3Cl)cc2)c1 (stereo not drawn),,,39.8 µM (active)
CC1(C)[C@H](Cc2cc(CC3CCCCC3)on2)C[C@@H]1NC(=O)C1CCC1,,,39.8 µM (active)
Cc1nc(CCNc2nccc(-c3cccnc3)n2)nc2c1CCCC2,2.97%,,

SMILES,"activity change, negative = cytotoxicity",outcome,Potency
CCOc1ccccc1C1NC(=O)N(CC(=O)Nc2ccc(C)c(C)c2)C2=C1C(=O)OC2 (stereo not drawn),-18.4%,,
COc1ccc(-n2nc(C)c([C@H]3C=C[C@@H](OC(=O)Nc4cccc(F)c4)C3)c2C)cc1,,,28.2 µM (active)
CC(C)CN1CCOC[C@H](Oc2ccc(S(C)(=O)=O)cc2)C1,-3.34% [at 138 µM],,
CN1CCNc2nc(CNc3cccc(F)c3)n(Cc3ccccc3)c2C1=O,-38.3% [at 138 µM],,
O=C(c1ccccc1F)N1CCC(c2nc(C3CCOCC3)no2)CC1,-23.9%,,
O=C(c1ccc(F)cc1)N1CCC[C@H]1c1nc(-c2ccccc2Cl)no1,-13.6%,,
O=C(NCCc1ccccn1)c1ccc2c(c1)OCCN(c1ccccc1)C2,-16.9% [at 138 µM],,
COCC(=O)N(C1CCOCC1)C1CCN(S(=O)(=O)c2ccccc2)CC1,,inactive,
COCCNC(=O)N1CCc2nn(Cc3ccccc3)c(=O)n2CC1,-7.78%,,
COc1ccc(-c2cc(N3CCC(NC(=O)c4ccoc4)CC3)n[nH]2)cc1,-20.6%,,
COCC1CN(C(C)=O)CC12CCN(C(=O)C1CC=CCC1)CC2 (stereo not drawn),-5.78%,,
COc1ccc(N2Cc3c(NCc4cccs4)ncnc3N(C)CC2=O)cc1,-18.8%,,
COc1ccc(CNC(=O)c2cccc3c2CCN3C(=O)c2ccc(F)cc2)cc1OC,,,39.8 µM (active)
c1cncc(-c2cnc([C@@H]3COCCN3Cc3cnc4ccccc4c3)[nH]2)c1,-1.17% [at 174 µM],,
N[C@@H]1CC[C@H](C(=O)N2CCN(CCCOc3ccc(F)cc3)CC2)C1,-28%,,
COc1ccc(NC(=O)[C@@H]2C[C@@H](c3ccc(F)cc3)N(CCOc3ccccc3)C2)cn1,,,44.7 µM (active)
Cn1cccc1C(=O)N1CCCC(c2nc(-c3ccccc3)no2)CCNC(=O)CC1 (stereo not drawn),-6.19%,,
Cn1cc(CN2CCOC[C@H]2c2ncc(-c3cccc(F)c3)[nH]2)c2ccccc21,,,39.8 µM (active)
Cc1cccc(-c2cccc(CN3CCC(NC(=O)Nc4ccccc4)CC3)c2)c1,,,12.6 µM (active)
CC(=O)N1CC2(CCN(Cc3ncc[nH]3)CC2)CC1C(=O)O (stereo not drawn),0.833%,,
CC(=O)c1ccc(NC(=O)N2CCc3c(nc(-c4ccc(F)cc4)[nH]c3=O)C2)cc1,-8.56%,,
Cc1ccccc1CNC[C@H]1O[C@@H]2C[C@@H](CC(=O)NC(C)C)O[C@@H]2[C@@H]1O,0.345% [at 174 µM],,
CC(C)NC(=O)C1CCC(=O)N1C1CCN(C(=O)C2CCCCC2)CC1 (stereo not drawn),1.11%,,
CC(=O)NC[C@@H]1C=C(C)[C@H](CC(=O)N2CCCC2)C[C@H]1C(C)C,3.57% [at 174 µM],,
